Experimental data from PMC10726135, “HNF4α isoforms regulate the circadian balance between carbohydrate and lipid metabolism in the liver”.
The full ranking holds about 18,000 sequences; the median of “log2 normalized intensity” is about 0.39, and the highest 2% start at about 6.6. This excerpt belongs to a sample that is enriched for the highest values.

These sequences were tested against T1, HNF4alpha2 (COS-7 nuclear extract) (Homo sapiens, UniProt P41235 1-474) (assay: protein-binding microarray; COS-7 nuclear extract on double-stranded Agilent 4x180k PBM; binding buffer, salt, pH and temperature not given in the material; high values mean tight binding). Conditions: chain copies: 2; label: 3' end of strand 1 on the slide; dsDNA, one strand shown.
T1 sequence: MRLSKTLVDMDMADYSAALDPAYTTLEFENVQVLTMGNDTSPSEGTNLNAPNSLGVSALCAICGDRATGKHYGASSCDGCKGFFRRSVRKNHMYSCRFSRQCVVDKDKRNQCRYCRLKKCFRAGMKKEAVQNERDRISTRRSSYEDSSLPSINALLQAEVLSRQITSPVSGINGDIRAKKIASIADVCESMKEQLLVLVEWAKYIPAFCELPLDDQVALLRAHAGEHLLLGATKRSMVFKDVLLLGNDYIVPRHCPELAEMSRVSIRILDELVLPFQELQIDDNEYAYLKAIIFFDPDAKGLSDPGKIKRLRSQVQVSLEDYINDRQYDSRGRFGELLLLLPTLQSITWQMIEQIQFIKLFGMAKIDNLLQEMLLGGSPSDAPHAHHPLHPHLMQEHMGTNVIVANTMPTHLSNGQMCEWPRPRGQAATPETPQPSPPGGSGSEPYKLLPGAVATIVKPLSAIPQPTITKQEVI
Method in brief: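 Binding signal is the background-corrected, normalized gProcessedSignal calculated by Agilent software. It was measured by applying nuclear extracts of COS-7 cells transiently transfected with a human HNF4α isoform expression vector to a custom Agilent SurePrint G3 4x180k array of ~44,000 double-stranded ~60-nt test sequences in quadruplicate, then imaging bound HNF4α on an Agilent G2565CA scanner at 2-µm resolution.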

First: CTTTGGACTTTCAAAAGTTAAGGTCAAGACGCCTAGGGAGATTAGAGTATCGGTCGA
Second: TCTTAGGAAAGAACAGGTCAAAGGTCAGTTGCCTAGGGAGATTAGAGTATCGGTCGA
The binding signal of the first is lower: 1.94 log2 normalized intensity for the first, 9.13 log2 normalized intensity for the second.

First: TAGGAGACTGTCTTAGGAAAGAACAGGTCAGCCTAGGGAGATTAGAGTATCGGTCGA
Second: GAACAGGTCAAAGGTCAGTTTCTTTAAGACGCCTAGGGAGATTAGAGTATCGGTCGA
The binding signal of the first is lower: 1.14 log2 normalized intensity for the first, 7.04 log2 normalized intensity for the second.

Going from “GCAGTTTAGAGAAAGGGTCAAAGGTTAAGCGCCTAGGGAGATTAGAGTATCGGTCGA” to “GGAAAGAACAGGTCAAAGGTCAGTTTCTTTGCCTAGGGAGATTAGAGTATCGGTCGA”, the binding signal falls from 8.4 log2 normalized intensity to 7.28 log2 normalized intensity.

First: AAGATTTATCAGGTCTTTCTTTCAGAACAGGCCTAGGGAGATTAGAGTATCGGTCGA
Second: GGTCAAAGGTCAGTTTCTTTAAGACAAGTGGCCTAGGGAGATTAGAGTATCGGTCGA
The binding signal of the first is lower: 0.622 log2 normalized intensity for the first, 5.53 log2 normalized intensity for the second.

Compared with “TCAGAAACAGGAATTCAAAGGTGCAAAGGTGCCTAGGGAGATTAGAGTATCGGTCGA”, “TTAGAGAAAGGGTCAAAGGTTAAGCCATTGGCCTAGGGAGATTAGAGTATCGGTCGA” is higher in binding signal: 2.06 log2 normalized intensity for the first, 5.92 log2 normalized intensity for the second.

First: ACCCTGAATGTGTGCTGGCCTGGTTCCTTCGCCTAGGGAGATTAGAGTATCGGTCGA
Second: TTGTCCCTTTTCTATCCAGATGATCTTTACGCCTAGGGAGATTAGAGTATCGGTCGA
The binding signal of the first is lower: 0.887 log2 normalized intensity for the first, 2.25 log2 normalized intensity for the second.

First: GTCCCAGTAGATAACTTCAAGGAGCTCGGCGCCTAGGGAGATTAGAGTATCGGTCGA
Second: GTAGGGCCAATCTCTGGCATGTATTTATCAGCCTAGGGAGATTAGAGTATCGGTCGA
The binding signal of the first is lower: -0.627 log2 normalized intensity for the first, 0.384 log2 normalized intensity for the second.

Compared with “ATAGGAGGATTTTATTCAGGTGGCCACTGGGCCTAGGGAGATTAGAGTATCGGTCGA”, “GTTCCGCGGTCCGCAGCGCTGGTGGCTGCAGCCTAGGGAGATTAGAGTATCGGTCGA” is lower in binding signal: 1.03 log2 normalized intensity for the first, -0.919 log2 normalized intensity for the second.

First: CTTTGTATAAGCCGTGCAAAGTTCATCCCTGCCTAGGGAGATTAGAGTATCGGTCGA
Second: CTCGAGGTGGACTTTCCCCCCTCACACTTTGCCTAGGGAGATTAGAGTATCGGTCGA
The binding signal of the first is lower: 3.24 log2 normalized intensity for the first, 5.25 log2 normalized intensity for the second.

First: TTGTTTTTGCTTGGAATGCCCTTATCTCATGCCTAGGGAGATTAGAGTATCGGTCGA
Second: AGCTGGGCCTGTGCTGGGGACAAAAGCTGAGCCTAGGGAGATTAGAGTATCGGTCGA
The binding signal of the first is higher: 2.32 log2 normalized intensity for the first, -0.959 log2 normalized intensity for the second.

First: TCTCTCCCTCCTCCTTTTTTTCCCCTCCCTGCCTAGGGAGATTAGAGTATCGGTCGA
Second: CTTACTCTCTCCCTCCTCCTTTTTTTCCCCGCCTAGGGAGATTAGAGTATCGGTCGA
The binding signal of the first is higher: 4.61 log2 normalized intensity for the first, 2.98 log2 normalized intensity for the second.

Going from “CCCTCCTCCTTTTTTTCCCCTCCCTCAGCTGCCTAGGGAGATTAGAGTATCGGTCGA” to “ATTCCCTTTCTCCTCCCCTCCCCTCCCCCCGCCTAGGGAGATTAGAGTATCGGTCGA”, the binding signal rises from 3.64 log2 normalized intensity to 6.91 log2 normalized intensity.

Going from “ACACCAGGCCCTCGGCATCATGCCCTTTGGGCCTAGGGAGATTAGAGTATCGGTCGA” to “CTCGGCATCATGCCCTTTGGCCCCCAGAGCGCCTAGGGAGATTAGAGTATCGGTCGA”, the binding signal rises from 3.91 log2 normalized intensity to 6.14 log2 normalized intensity.

Compared with “TTCCTCCCACTCTGACATCCCCCTTTCTCTGCCTAGGGAGATTAGAGTATCGGTCGA”, “TTTTCCACCCTCCCCTCCCCCTCCTCCCCTGCCTAGGGAGATTAGAGTATCGGTCGA” is higher in binding signal: 3.26 log2 normalized intensity for the first, 7.13 log2 normalized intensity for the second.

Compared with “CTTTCTCCTCCCCTCCCCTCCCCCCACTCAGCCTAGGGAGATTAGAGTATCGGTCGA”, “ACTGCATTCCCTTTCTCCTCCCCTCCCCTCGCCTAGGGAGATTAGAGTATCGGTCGA” is lower in binding signal: 6.94 log2 normalized intensity for the first, 4.31 log2 normalized intensity for the second.

Going from “CATTTTTTTCCACCCTCCCCTCCCCCTCCTGCCTAGGGAGATTAGAGTATCGGTCGA” to “AGGCCCTCGGCATCATGCCCTTTGGCCCCCGCCTAGGGAGATTAGAGTATCGGTCGA”, the binding signal rises from 6.28 log2 normalized intensity to 7.28 log2 normalized intensity.

Compared with “TCCTGATCCCTGAGGTCGGGGCCTGGTCTGGCCTAGGGAGATTAGAGTATCGGTCGA”, “CAATGCCCCAGAAAGCCAGCAGGGGCTGCTGCCTAGGGAGATTAGAGTATCGGTCGA” is lower in binding signal: 0.683 log2 normalized intensity for the first, -0.844 log2 normalized intensity for the second.

Going from “AGCTTCTCTTTCTAGGTCACCACCTTTTTTGCCTAGGGAGATTAGAGTATCGGTCGA” to “GGCCTGATAGATTTTGCATTGCTCACATAGGCCTAGGGAGATTAGAGTATCGGTCGA”, the binding signal falls from 1.37 log2 normalized intensity to -0.988 log2 normalized intensity.

First: TCCTCCAAAACCCAGTTCATAGGTCAATTCGCCTAGGGAGATTAGAGTATCGGTCGA
Second: ACGCCCCACCCCCTCCACCCCTGCCTTTCAGCCTAGGGAGATTAGAGTATCGGTCGA
The binding signal of the first is lower: 4.02 log2 normalized intensity for the first, 6.39 log2 normalized intensity for the second.

Compared with “GAAAAAGCTGACGCCCCACCCCCTCCACCCGCCTAGGGAGATTAGAGTATCGGTCGA”, “CCCTCCCCTCCCCCCACTCAAAATAGGAGTGCCTAGGGAGATTAGAGTATCGGTCGA” is lower in binding signal: 6.44 log2 normalized intensity for the first, 4.52 log2 normalized intensity for the second.

First: TCCTCCCCTCCCCTCCCCCCACTCAAAATAGCCTAGGGAGATTAGAGTATCGGTCGA
Second: CCCTCCCCCCACTCAAAATAGGAGTTAAGGGCCTAGGGAGATTAGAGTATCGGTCGA
The binding signal of the first is higher: 6.79 log2 normalized intensity for the first, 2.45 log2 normalized intensity for the second.

For “AGCTGACGCCCCACCCCCTCCACCCCTGCCGCCTAGGGAGATTAGAGTATCGGTCGA”, the binding signal was 6.82 log2 normalized intensity.
